Measured values as given in PubChem BioAssay (NCATS).
Inconclusive results are not listed. Unmarked numbers belong to inactive results. The call rests on the fitted dose curve; in most records, active means well fitted cell-killing curve with a large enough effect; inconclusive means small, poorly fitted or top-dose-only effect, or effect the other way; inactive means flat fitted curve, though single readings scatter.

test system: OV90; assay: Primary qHTS to identify gynecologic anti-cancer compounds using libraries of approved drugs and bioactive compounds (AID 1345084); conditions: Gynecologic cancer cell panel viability, ATPlite luminescence, 48 h; series mostly up to 57.5 µM; activity change, negative = cytotoxicity: at the top concentration; further: nearly all actives have a fitted effect of over 55% in size
Procedure, shortened: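 Five-concentration response, 48 h; readout is ATP-driven luciferase luminescence.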
On the % scale 0 is the no-effect control and ±100 the full control effect.

SMILES | activity change, negative = cytotoxicity
CC1CCC2(C)CCC3(C)C(=CCC4C5(C)CCC(O)C(C)(C(=O)O)C5CCC43C)C2C1C (configuration not stated) | 4.11% [at 25.3 µM]
NC(N)=NCCC[C@H](NC(=O)c1sccc1NS(=O)(=O)c1cccc2nsnc12)C(=O)O | 5.14%
CC[C@@H](C)[C@H](N)C(=O)N1Cc2ccccc2C1 | 12.7%
Cc1cc(-c2nncc3c(C(C)(C)C)c(OCc4ncnn4C)nn23)no1 | 4.84%
CC1(C)CC[C@]2(C(=O)O)CC[C@]3(C)C(=CCC4[C@@]5(C)C[C@@H](O)[C@H](O)[C@](C)(CO)C5CC[C@]43C)[C@@H]2[C@@H]1O (some centres not stated) | -30.2% [at 25.3 µM]
C/C=C/C=C/C(O)=C1/C(=O)[C@]2(C)C3/C(=C(O)/C=C/C=C/C)C(=O)C4(C)C1[C@]1(C)O[C@@]4(O)[C@@]3(C)O[C@@]12O | -0.99% [at 25.3 µM]
C/C=C(/C)C(=O)O[C@H]1C[C@]2(C)O[C@@H]2[C@@H](OC(C)=O)[C@@]2(C)CC[C@@](O)(C(C)C)[C@H]12 | -10.5% [at 38.5 µM]
O=C(c1c2ccccc2cc2ccccc12)N1CCC(N2CCC[C@@H](C(=O)N3CCOCC3)C2)CC1 | -3.69%
C[C@]1(OC(=O)/C=C\c2ccc(O)cc2)C[C@@H](O)[C@]2(O)C=CO[C@@H](O[C@@H]3O[C@H](CO)[C@@H](O)[C@H](O)[C@H]3O)C12 (some centres not stated) | 13.2% [at 25.3 µM]
C[C@H]1CC[C@@]2(OC1)O[C@H]1CC3C4CC[C@H]5C[C@@H](O[C@@H]6O[C@H](CO)[C@H](O[C@@H]7O[C@H](CO)[C@@H](O)[C@H](O[C@@H]8OC[C@@H](O)[C@H](O)[C@H]8O)[C@H]7O[C@@H]7O[C@H](CO)[C@@H](O)[C@H](O)[C@H]7O)[C@H](O)[C@H]6O)[C@H](O)C[C@]5(C)C4=CC(=O)[C@]3(C)[C@H]1[C@@H]2C (some centres not stated) | -5.92% [at 11.6 µM]
COc1cc(C(=O)OCC2=CCC3C(C(=O)O)=COC(O[C@@H]4O[C@H](CO)[C@@H](O)[C@H](O)[C@H]4O)C23)ccc1O (some centres not stated) | 6.22% [at 25.3 µM]
C/C=C/C=C/C=C/C(=O)N(C)C(C(=O)NC(C)C(=O)N1CCCC1C(N)=O)C(C)C (configuration not stated) | 7.37% [at 25.3 µM]
O=C(O)CC1CCC(c2ccc(-c3ccc(Nc4ccc(C(F)(F)F)nc4)cn3)cc2)CC1 (configuration not stated) | -3.48%
C=CC(C)(O)CC/C=C(\C)C(=O)O[C@@H]1[C@@H](O)[C@H](OC(C)(C=C)CC/C=C(\C)C(=O)O[C@@H]2O[C@H](CO)[C@@H](O)[C@H](O)[C@H]2O)O[C@H](CO)[C@H]1OC(=O)/C(C)=C/CCC(C)(O)C=C (some centres not stated) | -1.43% [at 11.6 µM]
C[C@@H]1O[C@@H](O[C@H]2[C@H](O)[C@@H](O[C@@H]3O[C@H](CO)[C@H](O)[C@H](O)[C@H]3O)[C@H](O[C@H]3CC[C@@]4(C)C(CC[C@]5(C)C4CC=C4[C@@H]6CC(C)(C)CC[C@]6(C(=O)O[C@@H]6O[C@H](CO)[C@@H](O)[C@H](O)[C@H]6O)CC[C@]45C)C3(C)C)O[C@@H]2C(=O)O)[C@H](O)[C@H](O)[C@H]1O (some centres not stated) | 5.7% [at 11.6 µM]
O=C(O)Cc1cn([C@@H]2OC[C@@H](O[C@@H]3O[C@H](CO)[C@@H](O)[C@H](O)[C@H]3O)[C@H](O)[C@H]2O[C@@H]2O[C@H](CO)[C@@H](O)[C@H](O)[C@H]2O)c2ccccc12 | 6.68% [at 25.3 µM]
CCC(C)/C=C(C)/C=C/C(=O)C1CCC(O)C(C)(O)C1=O (configuration not stated) | 4.68%
COc1cn(-c2ccc(-n3cccn3)cc2F)nc(-c2ccnn2-c2ccccc2)c1=O | 1.58%
CCC1(O)CC2c3cc(OC)c(OC)cc3CCN2CC1CC(C)C (configuration not stated) | 1.94%
CC(C)=C1C[C@@]2(C)C(=CC1=O)CC[C@@H](O)[C@@H]2C | -5.73%
COC(=O)C(Cc1ccccc1)NC(=O)c1ccccc1 (configuration not stated) | -1.64%
C/C(=C\CCC(C)C1CC(O)C2(C)C3CCC4C(C)(C)C(OC5OCC(O)C(O)C5O)CCC45CC35CC(O)C12C)C(=O)O (configuration not stated) | -0.877% [at 25.3 µM]
CSCC1OC(n2cnc3c(=O)[nH]cnc32)C(O)C1O (configuration not stated) | 0.903%
C[C@@H]1O[C@@H](O[C@H]2[C@H](OC(=O)[C@]34CCC(C)(C)C[C@H]3C3=CCC5[C@@]6(C)CC[C@H](O[C@@H]7O[C@H](CO[C@@H]8OC[C@H](O)[C@H](O)[C@H]8O)[C@@H](O)[C@H](O)[C@H]7O)C(C)(C)C6CC[C@@]5(C)[C@]3(C)C[C@H]4O)OC[C@@H](O)[C@@H]2O)[C@H](O)[C@H](O[C@@H]2OC[C@](O)(CO)[C@H]2O)[C@H]1O[C@@H]1OC[C@H](O)[C@H](O[C@@H]2OC[C@@H](O)[C@H](O)[C@H]2O)[C@H]1O (some centres not stated) | -11.9% [at 6.55 µM]
C[C@@H]1[C@H](O)[C@@H]2OC(=O)C3=C2[C@H](CCC3)[C@@]12C[C@@H](c1ccoc1)OC2=O | 4.59% [at 38.5 µM]
C/C=C1/C[N+](C)([O-])C2Cc3c([nH]c4ccccc34)C(=O)CC1C2C(=O)OC (configuration not stated) | -10.7% [at 38.5 µM]
COc1cc(O)cc(O[C@@H]2O[C@H](CO)[C@@H](O[C@@H]3OC[C@](O)(CO)[C@H]3O)[C@H](O)[C@H]2O)c1OC | -2.24% [at 25.3 µM]
